High-throughput results as filed in PubChem BioAssay.
This is a sample that favours compounds with a hit; in the whole collection about 4.6% have one here.
TRHR PAM – allosteric enhancers of human TRH receptor; P34981; TRHR cells, fluo-8 calcium fluorescence, EC20 TRH enhancement; enhancement, % at 2 µM; 360,000 tested, 0.66% active; in the data active = enhancement above about 30%
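Enhancer read-out: after compound pinning and an initial kinetic agonist-mode read, an EC20 of TRH (10 nM final) was injected and fluo-8 calcium signal (Ex 480/Em 530) followed at 1 s/cycle for 100 cycles in TRHR-expressing cells.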
D1 agonist – agonists of human D1 dopamine receptor; HEK293 T-REx D1 cells, calcium flux, agonist mode; activation, % at 2 µM; 360,000 tested, 1% active; AID 504660
Target sequence (P21728 whole entry, looked up): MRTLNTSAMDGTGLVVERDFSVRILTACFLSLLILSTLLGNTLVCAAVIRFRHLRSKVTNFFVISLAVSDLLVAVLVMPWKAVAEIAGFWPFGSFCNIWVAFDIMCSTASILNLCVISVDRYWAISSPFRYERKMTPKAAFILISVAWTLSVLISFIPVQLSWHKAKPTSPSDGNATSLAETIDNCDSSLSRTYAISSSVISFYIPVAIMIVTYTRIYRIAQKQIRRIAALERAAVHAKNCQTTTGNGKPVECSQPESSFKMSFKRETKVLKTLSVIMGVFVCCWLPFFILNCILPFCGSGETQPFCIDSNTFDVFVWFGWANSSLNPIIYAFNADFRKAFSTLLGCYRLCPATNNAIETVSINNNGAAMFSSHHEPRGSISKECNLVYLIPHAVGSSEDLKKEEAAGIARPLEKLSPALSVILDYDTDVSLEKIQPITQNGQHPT
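Agonism was scored from calcium flux recorded over 180 s (1 read/s) after pintool compound addition, following a 10-cycle baseline. Cells were inducible force-coupled HEK293 TREx D1, plated overnight at 30 C and loaded with no-wash calcium dye.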
D1 PAM – human D1 dopamine receptor positive modulation; P21728; HEK293 TREx D1 cells, calcium flux, dopamine EC20 potentiation; potentiation, % at 10 µM; 360,000 tested, 0.036% active; in the data active = potentiation above about 30%
TRHR ag – TRH receptor (human) agonism. 360,000 tested, 0.18% active. TRHR cells, calcium flux fluo-8, FDSS agonist mode. activation, % at 2 µM. P34981
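Fluo-8-loaded TRHR cells; 10 s baseline, compound added, kinetic Ca2+ fluorescence read 1/s, agonist mode.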
D1 antagonist – human D1 dopamine receptor antagonism; HEK293 TREx D1 cells, calcium flux, dopamine EC80; stronger effect = lower value; activity change, negative = inhibition, % at 10 µM; 360,000 tested, 3.2% active; AID 504652; in the data active = activity change below about -30%
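Cells carrying a force-coupled, tetracycline-inducible human D1 receptor report calcium flux. Each well gets a 10 s baseline, compound with 180 s monitoring, then an EC80 dopamine stimulus with a second 180 s kinetic read.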
A number is an active result. Rule as the data show it, unless noted: active = activation above about 30%; inactive = the rest.

Results for Cc1ccc(CNC(=O)C2CCN(c3nc4ccccc4n(C)c3=O)CC2)cc1 ?
TRHR PAM: inactive; D1 agonist: inactive; D1 PAM: inactive; TRHR ag: inactive; D1 antagonist: inactive

What do the screens show for `CC(C)(C)C(=O)NN=C1CCC(c2ccccc2)CC1` (configuration not stated)?
TRHR PAM: inactive; D1 agonist: inactive; D1 PAM: inactive; TRHR ag: inactive; D1 antagonist: -33

How did CC1CCN(CCCNC(=O)c2cc(Sc3ccc(F)cc3)nc3ccccc23)CC1 do in these assays?
TRHR PAM: inactive; D1 agonist: 44.5; D1 PAM: inactive; TRHR ag: inactive; D1 antagonist: inactive

Results for COc1ccc(C2CCCN2C(=S)Nc2cccc(C)c2)cc1OC (configuration not stated) ?
TRHR PAM: inactive; D1 agonist: inactive; D1 PAM: inactive; TRHR ag: inactive; D1 antagonist: -59

How did CC(C)c1ccc(NC(=O)N2CCN(c3ccc(Cl)c(Cl)c3)CC2)cc1 do in these assays?
TRHR PAM: inactive; D1 agonist: inactive; D1 PAM: inactive; TRHR ag: inactive; D1 antagonist: inactive

What do the screens show for `CCOc1ccc(N(CC(=O)NCc2ccc(C)cc2)S(=O)(=O)c2c(C)noc2C)cc1`?
TRHR PAM: inactive; D1 agonist: inactive; D1 PAM: inactive; TRHR ag: inactive; D1 antagonist: inactive

What do the screens show for `COc1cc(/C=C(\C#N)c2nc3ccccc3[nH]2)cc(OC)c1O`?
TRHR PAM: inactive; D1 agonist: 109.1; D1 PAM: inactive; TRHR ag: 64.8; D1 antagonist: inactive

What do the screens show for `Cc1cc(NC(=O)CCc2ccc(C)o2)no1`?
TRHR PAM: inactive; D1 agonist: inactive; D1 PAM: inactive; TRHR ag: inactive; D1 antagonist: -42

Results for COCCNC(=O)C(=O)NCC(c1cccnc1)N1CCN(c2ccccc2)CC1 (configuration not stated) ?
TRHR PAM: inactive; D1 agonist: inactive; D1 PAM: inactive; TRHR ag: inactive; D1 antagonist: inactive

Results for Cc1ccc(NC(=O)c2cnc(SCC(=O)N3CCOCC3)n(C)c2=O)cc1C ?
TRHR PAM: inactive; D1 agonist: inactive; D1 PAM: inactive; TRHR ag: inactive

Results for COc1cc2[nH]c3c(Cl)ncnc3c2cc1OC ?
TRHR PAM: inactive; D1 agonist: inactive; D1 PAM: inactive; TRHR ag: inactive; D1 antagonist: inactive

How did Cc1cccc(CNC(=O)C2CCC(=O)N(C3CCCC3)C2)c1 (configuration not stated) do in these assays?
TRHR PAM: inactive; D1 agonist: inactive; D1 PAM: inactive; TRHR ag: inactive; D1 antagonist: -45

How did COC(=O)CN1C(=S)N(c2ccc(OC)cc2)C(=O)/C1=C/c1ccc(N2CCOCC2)cc1 do in these assays?
TRHR PAM: inactive; D1 agonist: 33.1; D1 PAM: inactive; TRHR ag: inactive

How did COc1ccccc1-c1nc2c(c(SCC(=O)Nc3ccc(C)c(C)c3)n1)Cc1c(CO)cnc(C)c1O2 do in these assays?
TRHR PAM: inactive; D1 agonist: inactive; D1 PAM: inactive; TRHR ag: inactive; D1 antagonist: inactive

Results for CC1CCN(CCNC(=O)c2ccc3c(=O)n(Cc4ccc(Cl)cc4)c(=S)[nH]c3c2)CC1 ?
TRHR PAM: inactive; D1 agonist: 88; D1 PAM: inactive; TRHR ag: inactive; D1 antagonist: -51

How did Cc1ccc(-n2ncc3c(NCCCn4ccnc4)ncnc32)cc1C do in these assays?
TRHR PAM: inactive; D1 agonist: inactive; D1 PAM: inactive; TRHR ag: inactive; D1 antagonist: -60

How did COc1cc(CN2CCN(C(=O)c3ccc(-c4ccccc4)cc3)CC2)cc(OC)c1OC do in these assays?
TRHR PAM: 33; D1 agonist: inactive; D1 PAM: inactive; TRHR ag: inactive; D1 antagonist: inactive

Results for CCN1CCN(CCCNC(=O)C2CCCN(c3nc4c(C)cc(C)cc4s3)C2)CC1 (configuration not stated) ?
TRHR PAM: inactive; D1 agonist: inactive; D1 PAM: inactive; TRHR ag: inactive; D1 antagonist: -35

What do the screens show for `COc1ccccc1OC(C)C(=O)Nc1cccc(-c2nc3ccccc3o2)c1` (configuration not stated)?
TRHR PAM: inactive; D1 agonist: 31.8; D1 PAM: inactive; TRHR ag: inactive; D1 antagonist: inactive

How did O=C(Nc1ccc(Cc2ccncc2)cc1)c1ccc(Br)o1 do in these assays?
TRHR PAM: inactive; D1 agonist: inactive; D1 PAM: inactive; TRHR ag: inactive; D1 antagonist: inactive

What do the screens show for `CCOC(=O)C1CCN(C(=O)c2ccc(NC(=O)c3nsc4ccccc34)cc2)CC1`?
TRHR PAM: inactive; D1 agonist: inactive; D1 PAM: inactive; TRHR ag: inactive; D1 antagonist: inactive

Results for CCOC(=O)c1c(C)c(-c2ccccc2)n(CC(=O)NC2CCCCCC2)c1C ?
TRHR PAM: inactive; D1 agonist: inactive; D1 PAM: inactive; TRHR ag: inactive; D1 antagonist: inactive

Results for CCC1Sc2ccc(S(=O)(=O)Nc3ccc(OC)cc3)cc2NC1=O (configuration not stated) ?
TRHR PAM: inactive; D1 agonist: 30; D1 PAM: inactive; TRHR ag: inactive; D1 antagonist: -36

How did COc1ccc(CNC(=O)c2sc3nc4n(c(=O)c3c2C)CCCCC4)cc1 do in these assays?
TRHR PAM: inactive; D1 agonist: 50; D1 PAM: inactive; TRHR ag: inactive; D1 antagonist: inactive

Results for CC(C)(C)c1ccc(-c2nnc(NC(=O)c3ccccc3)s2)cc1 ?
TRHR PAM: inactive; D1 agonist: inactive; D1 PAM: inactive; TRHR ag: inactive; D1 antagonist: inactive

What do the screens show for `Cc1nn(-c2cccc(Cl)c2)c2c1C(c1cccnc1)C(C#N)=C(N)O2` (configuration not stated)?
TRHR PAM: inactive; D1 agonist: inactive; D1 PAM: inactive; TRHR ag: inactive; D1 antagonist: -36.4

How did O=C(Cn1cccn1)N1CCCC(N2CCN(c3cccc(C(F)(F)F)c3)CC2)C1 (configuration not stated) do in these assays?
TRHR PAM: inactive; D1 agonist: inactive; D1 PAM: inactive; TRHR ag: inactive; D1 antagonist: inactive

What do the screens show for `N#C/C(=C\c1ccc(Sc2nc3ccccc3[nH]2)o1)c1ccccc1`?
TRHR PAM: inactive; D1 agonist: inactive; D1 PAM: inactive; TRHR ag: inactive; D1 antagonist: -33.8

Results for Cc1ccc(-c2nc3cc(C(C)C)ccc3o2)cc1NC(=O)c1cc([N+](=O)[O-])ccc1N1CCOCC1 ?
TRHR PAM: inactive; D1 agonist: inactive; D1 PAM: inactive; TRHR ag: inactive; D1 antagonist: inactive

How did Cc1ccc(CSc2nnc(C)c(=O)n2N)cc1 do in these assays?
TRHR PAM: inactive; D1 agonist: inactive; D1 PAM: inactive; TRHR ag: inactive; D1 antagonist: -48
